Sampled rows, rich in hits. Any-hit rate of the full collection: about 1.1%.
RXFP1 antag – RXFP1 (human) relaxin receptor antagonism. Q9HBX9. 350,000 tested, 0.59% active. AID 1259400. activity change, negative = inhibition, % at 57.5 µM. HEK293-RXFP1, relaxin-stimulated cAMP HTRF, 30 min; hits give low values;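 active = activity change of -60% or lower, but not beyond a set lower limit; inconclusive = change between -60% and -40%, or beyond the set limit; inactive = change above -40%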; note: % is set by controls: 0 for no effect and ±100 for the full control effect
RXFP1 agonist – activates the human relaxin receptor RXFP1 | Q9HBX9 | HEK293T-RXFP1 cAMP TR-FRET, 30 min; response scale: percent of porcine relaxin response, buffer zero | Potency, µM (top dose mostly 57.5 µM), without a hit: at the highest dose activation, actives largely listed as activators | 370,000 tested, 0.3% active | AID 2676; note: potency is the fitted concentration of half-maximal effect; % is set by controls: 0 for no effect and ±100 for the full control effect; nearly all actives have a fitted effect of over 60% in size
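Agonist response is measured as cAMP accumulation in an RXFP1-transfected HEK293T line under PDE4 inhibition. Values are scaled between buffer-only and 29 nM porcine relaxin, and EC50s come from standard Hill equation fits.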
gsp antagonist – gsp mutant antagonism. gsp-mutant cells, cAMP HTRF, 30 min. Potency, µM (highest dose often 76.9 µM), inactives show at the top dose activity change, negative = inhibition, most hits filed as inhibitors. 340,000 tested, 0.4% active. AID 624288; calls by dose curve; cell line not stated here;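 note: intracellular cAMP measured with PDE inhibitor Ro 20-1724 present during compound exposure; potency is the fitted concentration of half-maximal effect; % is set by controls: 0 for no effect and ±100 for the full control effect; nearly all actives have a fitted effect of over 65% in size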
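HTRF cAMP read-out (cAMP-d2 plus anti-cAMP antibody-K in lysis buffer, 30 min RT). Before lysis, cells are exposed to compounds with […] for 30 min at 37C in DPBS containing Ca/Mg, BSA and Tween 20.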
p53 reactivation – restores transcriptional activity of mutant p53; H1299 p53-A138V BP100-luciferase reporter, luminescence, 24 h; Potency, µM (series often up to 92.2 µM), without a hit: top-dose activity change, positive = activation, hits mostly activators; 320,000 tested, 0.063% active; AID 504706; note: potency is the fitted concentration of half-maximal effect; % of control where 0% means no effect; nearly all actives have a fitted effect of over 45% in size
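H1299 (p53-null), stable ts p53-A138V + BP100-Luc; 1000 cells/well, Opti-MEM/10% FBS; cpd 4 pt, 1:5; 24 h, 37 deg C, 5% CO2; detection reagent 10 min RT; luminescence.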
gsp agonist – activates gsp, the McCune-Albright syndrome mutation | AID 624287 | gsp mutant cells, cAMP HTRF, 30 min | Potency, µM (titrated, usually from 76.9 µM), for the others: top-dose activation (cAMP increase), hits mostly activators | 340,000 tested, 0.13% active; active = well fitted activation curve with a large enough effect; inconclusive = small, poorly fitted or top-dose-only effect, or another doubt; inactive = no such curve, though single readings can be large or run the other way; cell line not stated here;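 note: phosphodiesterase inhibitor Ro 20-1724 added with compounds to block cAMP breakdown; potency is the fitted concentration of half-maximal effect; nearly all actives have a fitted effect of over 60% in size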
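Cells in DMEM/10% FBS with G418 were pretreated with compounds in DMSO plus […] (300 uM stock) for 30 min at 37C. cAMP was measured by HTRF (cAMP-d2 plus anti-cAMP antibody-K) after 30 min at room temperature.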
Tb PFK block – inhibitors of T. brucei phosphofructokinase; O15648; T. brucei PFK, ADP-Glo luminescence; Potency, µM (highest dose often 57.5 µM), without a hit: at the top dose activity, negative = inhibition, actives largely listed as inhibitors; 330,000 tested, 0.17% active;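 note: potency is the fitted concentration of half-maximal effect; 0% = uninhibited 1x PFK enzyme wells and -100% = no-enzyme wells; nearly all actives have a fitted effect of over 60% in size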
Target sequence (O15648 whole entry, looked up): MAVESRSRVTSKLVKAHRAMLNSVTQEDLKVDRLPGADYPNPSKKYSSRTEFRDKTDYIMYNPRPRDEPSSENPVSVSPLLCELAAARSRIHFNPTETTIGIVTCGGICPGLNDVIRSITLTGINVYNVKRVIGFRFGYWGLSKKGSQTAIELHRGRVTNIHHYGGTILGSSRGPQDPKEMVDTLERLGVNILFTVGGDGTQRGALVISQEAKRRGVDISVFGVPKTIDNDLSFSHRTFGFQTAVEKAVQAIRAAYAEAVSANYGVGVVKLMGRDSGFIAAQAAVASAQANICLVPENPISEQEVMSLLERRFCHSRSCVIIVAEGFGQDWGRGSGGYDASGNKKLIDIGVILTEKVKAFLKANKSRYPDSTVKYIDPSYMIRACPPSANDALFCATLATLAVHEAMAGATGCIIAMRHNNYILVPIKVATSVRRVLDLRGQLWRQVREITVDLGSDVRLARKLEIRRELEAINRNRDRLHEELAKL
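1.25 nM PFK with 0.5 mM F6P and 0.1 mM ATP in 0.1 M TEA pH 8.0, 5 mM MgCl2, incubated 45 min at room temperature; ADP measured by ADP-Glo luminescence; compounds titrated up to 57 uM.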
Active calls of the source: *; [ ] = remark or other dose. Unless noted, calls come from the whole dose curve; as a rule, active = well fitted curve in the direction sought with a large enough effect; inconclusive = small, poorly fitted or top-dose-only effect, or another doubt; inactive = no such curve, though single readings can be large; an effect the other way counts as inactive or inconclusive.

Results for C=CCOC(=O)C(C(=O)Cc1ccccc1)c1ccccc1 (stereo unspecified) ?
RXFP1 antag: -20.8; gsp antagonist: 7.9%; gsp agonist: -7.8%

Results for O=C(Nc1ccc(OC(F)F)cc1)c1ncc(Cl)c(Cl)c1Cl ?
RXFP1 antag: -8.1; RXFP1 agonist: 0.8%; gsp antagonist: 11.2µM*; p53 reactivation: 2.2%; gsp agonist: -8.8%[15.4 µM]; Tb PFK block: 1.0%

How did COc1ccc(C2=NOC(Cn3nc(C(=O)NCc4ccc(C)cc4)cc3-c3ccccc3)C2)cc1 (stereo unspecified) do in these assays?
RXFP1 agonist: 0.8%; gsp antagonist: -23.6%; p53 reactivation: 12.7%; gsp agonist: 12.8%; Tb PFK block: -1.9%

How did CCOCCCN(C)C1CCN(C(=O)c2oc3ccccc3c2NC(=O)Cc2ccc([N+](=O)[O-])cc2)CC1 do in these assays?
RXFP1 antag: -20.3; RXFP1 agonist: 11.1%; gsp antagonist: 4.8%; p53 reactivation: inconclusive; gsp agonist: inconclusive; Tb PFK block: 0.4%

Results for C=CC[n+]1c(-c2ccc(Cl)cc2Cl)csc1Nc1c(C)n(C)n(-c2ccccc2)c1=O ?
RXFP1 antag: -67.8*; RXFP1 agonist: 0.2%; gsp antagonist: inconclusive; p53 reactivation: -7.7%; gsp agonist: 2.1%; Tb PFK block: -7.6%

Results for N=c1c2c(-c3ccccc3)c(-c3ccccc3)n(Cc3ccco3)c2ncn1Cc1ccco1 ?
RXFP1 antag: -102.3*; RXFP1 agonist: 2.1%; gsp antagonist: 3.8%; p53 reactivation: -13.5%; gsp agonist: 5.0%; Tb PFK block: 3.3%

What do the screens show for `Cc1cc(Nc2cccc(C(F)(F)F)c2)n2nc(C)nc2n1`?
RXFP1 antag: -2.8; RXFP1 agonist: 0.6%; gsp antagonist: 6.4%; p53 reactivation: -9.1%; gsp agonist: 2.1%; Tb PFK block: -1.4%

Results for CC(=O)Nc1ccc(NC(=O)CSc2ccc3nnc(-c4ccccn4)n3n2)cc1 ?
RXFP1 antag: 1.8; RXFP1 agonist: 8.91µM*; gsp antagonist: 30.4%; p53 reactivation: -0.7%; gsp agonist: inconclusive; Tb PFK block: -20.0%

How did CC1C(c2ccc3c(c2)OCO3)c2cc3c(cc2OC1N1CCOCC1)OCO3 (stereo unspecified) do in these assays?
RXFP1 antag: -72.9*; gsp antagonist: -2.9%; gsp agonist: 1.1%

Results for O=C(CN1C(=O)C(=O)N(Cc2ccco2)C1=O)c1c[nH]c2ccccc12 ?
RXFP1 antag: 10.1; RXFP1 agonist: 0.1%; gsp antagonist: 3.1%; p53 reactivation: 0.6%; gsp agonist: 27.6%; Tb PFK block: 8.4%

Results for c1ccc2c(c1)ncc1cccn12 ?
RXFP1 antag: -1.3; RXFP1 agonist: 4.3%; gsp antagonist: 6.2%; p53 reactivation: 0.7%; gsp agonist: 10.9%; Tb PFK block: -8.4%

Results for c1ccc(-c2cc3cc4c(cc3cn2)OCO4)cc1 ?
gsp antagonist: -17.3%; p53 reactivation: 8.91µM*; gsp agonist: -27.9%; Tb PFK block: 10.7%

How did Cc1ccccc1-c1cc(C(=O)Nc2sc(C(=O)OC(C)C)c(C)c2C#N)c2ccccc2n1 do in these assays?
RXFP1 antag: -64.7*; RXFP1 agonist: 0.8%; gsp antagonist: 11.2µM*; p53 reactivation: 0.4%; gsp agonist: -28.3%; Tb PFK block: 1.8%

Results for Cc1onc(-c2ccccc2)c1-c1csc(N/N=C/c2ccccc2Cl)n1 ?
RXFP1 antag: inconclusive; RXFP1 agonist: -1.1%; gsp antagonist: 2.0%; p53 reactivation: -3.0%; gsp agonist: -1.5%; Tb PFK block: 2.2%

What do the screens show for `c1ccc2c(C3OCC4(CCCC4)CO3)cccc2c1`?
RXFP1 antag: -25.5; gsp agonist: 3.3%

What do the screens show for `S=c1nc[nH]c2c1[nH]c1ccc(Cl)cc12`?
RXFP1 antag: -35.9; RXFP1 agonist: 3.16µM*; gsp antagonist: 9.7%; p53 reactivation: 0.0%; gsp agonist: inconclusive; Tb PFK block: -16.4%

How did Cc1ccccc1-c1nc(CS(=O)(=O)CC(=O)NC2CCCCC2C)c(C)o1 (stereo unspecified) do in these assays?
RXFP1 antag: 11.5; RXFP1 agonist: -2.8%; gsp antagonist: -4.9%; p53 reactivation: -10.7%; gsp agonist: inconclusive; Tb PFK block: 0.4%

Results for O=C(Nc1cccnc1)/C(N=Nc1c(Cl)cccc1Cl)=C(\O)c1ccccc1 ?
RXFP1 antag: 2.8; RXFP1 agonist: 3.3%; gsp antagonist: 2.5%; p53 reactivation: 2.2%; gsp agonist: 2.7%; Tb PFK block: 0.2%

How did Oc1ccc(-c2cnc(-c3ccc(O)cc3)nc2)cc1 do in these assays?
RXFP1 antag: -5.4; RXFP1 agonist: 3.7%; gsp antagonist: -0.9%; p53 reactivation: 14.1µM*; gsp agonist: 0.1%[15.4 µM]; Tb PFK block: 4.1%

How did Cc1ccccc1-c1nc(CS(=O)(=O)CC(=O)NC2CC2)c(C)o1 do in these assays?
RXFP1 antag: -77.8*; RXFP1 agonist: 0.1%; gsp antagonist: 1.1%; p53 reactivation: -4.8%; gsp agonist: 3.6%; Tb PFK block: 0.3%

How did O=C1C=CC2(O[C@H](c3ccccc3)[C@@H](c3ccccc3)O2)[C@H](Sc2ccccc2O)C1 do in these assays?
RXFP1 antag: -98.5*; gsp antagonist: -12.7%; gsp agonist: -7.5%

Results for OC(COC(c1ccc(F)cc1)c1ccc(F)cc1)CN1CCc2ccccc2C1 (stereo unspecified) ?
RXFP1 antag: -62.2*; RXFP1 agonist: -3.0%; gsp antagonist: 3.8%; p53 reactivation: 0.9%; gsp agonist: -56.1%; Tb PFK block: 3.9%

How did CCOCCCN(C)C1CCN(C(=O)c2oc3ccccc3c2NC(=O)c2cccc([N+](=O)[O-])c2)CC1 do in these assays?
RXFP1 antag: -65.7*; RXFP1 agonist: -0.1%; gsp antagonist: -2.1%; p53 reactivation: 5.0%; gsp agonist: -0.7%; Tb PFK block: -10.3%

Results for Cc1ccc(-c2cn(-c3cccc(Cl)c3)c(S(=O)(=O)CC(=O)Nc3ccccc3F)n2)cc1 ?
RXFP1 antag: -63.8*; RXFP1 agonist: 3.9%

Results for Cc1ccc(NC(=O)CSc2ccccc2NC(=O)c2ccccc2Cl)cc1Cl ?
RXFP1 antag: -0.2; RXFP1 agonist: 2.3%; gsp antagonist: 28.2µM*; p53 reactivation: 1.2%; gsp agonist: -16.6%; Tb PFK block: -0.8%
